# Laboratory results from PubChem BioAssay.
# A number with no mark means an inactive call. Inconclusive results are not listed. Active and inactive are the calls of the source. Unless noted, no rule for the calls is given here.
# Columns and labels:
# [1] = system: Aerobactin synthetase IucA (Klebsiella pneumoniae); assay: inhibition of K. pneumoniae IucA enzyme – biochemical, Tocris library, absorbance (AID 1345561); conditions: purified IucA enzyme assay, absorbance (OD) read-out; hits give low values;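 tested at 8 µM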;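 also: 100% = enzyme without compound and 0% = no enzyme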
# [2] = viability loss in pontine glioma line – cell-based, SU-DIPG-XVII, MIPE5.0, CellTiter-Glo, qHTS, dose response (AID 1347060; cut-off not given, nearly all actives have AC50 up to about 26 µM;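 as to AC50: cells exposed to compound for 48 hours before viability readout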); conditions: CellTiter-Glo ATP luminescence
# [3] = viability loss in pontine glioma line – cell-based, SU-DIPG-XIII, MIPE4.0, CellTiter-Glo, qHTS, dose response (AID 1347061; cut-off not given, nearly all actives have AC50 up to about 37 µM;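 also: cells exposed to compound for 48 hours before readout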); conditions: CellTiter-Glo ATP luminescence
# [4] = viability loss in pontine glioma line – cell-based, JHH-DIPG-1, MIPE4.0, CellTiter-Glo, qHTS, dose response (AID 1347062; cut-off not given, nearly all actives have AC50 up to about 27 µM;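 as to AC50: cells exposed to compound for two days before readout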); conditions: JHH-DIPG-1 viability, CellTiter-Glo ATP luminescence
# [5] = viability loss in pontine glioma line – cell-based, SU-DIPG-IV, MIPE4.0, CellTiter-Glo, qHTS, dose response (AID 1347063; cut-off not given, nearly all actives have AC50 up to about 30 µM;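 also: compound exposure lasted 48 hours before the viability readout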); conditions: CellTiter-Glo ATP luminescence
# [6] = viability loss in pontine glioma line – cell-based, SU-DIPG-XIII, MIPE5.0, CellTiter-Glo, qHTS, dose response (AID 1347064; cut-off not given, nearly all actives have AC50 up to about 23 µM); conditions: CellTiter-Glo ATP luminescence
# [7] = viability loss in pontine glioma line – cell-based, SU-DIPG-XXV, MIPE5.0, CellTiter-Glo, qHTS, dose response (AID 1347065; cut-off not given, nearly all actives have AC50 up to about 26 µM;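 also: cells exposed to compound for 48 hours before ATP readout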); conditions: CellTiter-Glo ATP luminescence
# [8] = growth inhibition of DIPG cells – cell-based, MIPE4.0 library, CellTiter-Glo luminescence, qHTS (AID 1347066; cut-off not given, nearly all actives have AC50 up to about 30 µM;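 also: cells exposed to compound for 48 hours before readout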); conditions: SU-DIPG-VI viability, CellTiter-Glo ATP luminescence
# [9] = JHH-DIPG-1 glioma cell viability, MIPE5.0 library, CellTiter-Glo luminescence, qHTS (AID 1347067; cut-off not given, nearly all actives have AC50 up to about 26 µM;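 also: cells exposed to compound for 48 hours before readout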); conditions: JHH-DIPG-1 glioma viability, CellTiter-Glo ATP luminescence
# [10] = growth inhibition of DIPG cells – cell-based, MIPE5.0 library, qHTS (AID 1347068; cut-off not given, nearly all actives have IC50 up to about 30 µM;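 as to IC50: cells exposed to compound for 48 hours before viability readout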); conditions: SU-DIPG-XXV viability
# [11] = system: Aerobactin synthetase IucA (Klebsiella pneumoniae hvKP1); assay: IucA enzyme inhibition, primary screen, biochemical, Spectrum library (AID 1346200); conditions: malachite green pyrophosphate, A620, at 8 µM, hits give low values;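 also: 100% = wells without compound and 0% = wells lacking enzyme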
# [12] = molecular target: Mitogen-activated protein kinase 7 (Homo sapiens) (UniProt Q13164); assay: Gal4-ERK5 driven luciferase induction – cell-based, HTS, primary screen (AID 1508626;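 active = luciferase signal above three times the same-plate solvent-only control wells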;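 also: luciferase driven by Gal4-ERK5 fusion binding five Gal4 sites before minimal TATA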); conditions: HeLa Gal4-ERK5 transactivation, 18 h, at 5 µM, hits give high values
# [13] = blockers of cellular phospholipid synthesis – cell-based, LOPAC library, screen 4, primary screen (AID 1347384); conditions: animal cells, phospholipid biosynthesis inhibition screen; at 10 µM
# [14] = molecular target: ATP-dependent translocase ABCB1 (Homo sapiens) (UniProt P08183); assay: P-glycoprotein substrate transport blockade – cell-based (AID 377; in the data active = fluorescence slope change above about 50%); conditions: MDR1-expressing cells, fluorescent substrate accumulation slope; hits give high values; concentration not given here
# ATP-dependent translocase ABCB1 (Homo sapiens), sequence (P08183 whole entry, looked up): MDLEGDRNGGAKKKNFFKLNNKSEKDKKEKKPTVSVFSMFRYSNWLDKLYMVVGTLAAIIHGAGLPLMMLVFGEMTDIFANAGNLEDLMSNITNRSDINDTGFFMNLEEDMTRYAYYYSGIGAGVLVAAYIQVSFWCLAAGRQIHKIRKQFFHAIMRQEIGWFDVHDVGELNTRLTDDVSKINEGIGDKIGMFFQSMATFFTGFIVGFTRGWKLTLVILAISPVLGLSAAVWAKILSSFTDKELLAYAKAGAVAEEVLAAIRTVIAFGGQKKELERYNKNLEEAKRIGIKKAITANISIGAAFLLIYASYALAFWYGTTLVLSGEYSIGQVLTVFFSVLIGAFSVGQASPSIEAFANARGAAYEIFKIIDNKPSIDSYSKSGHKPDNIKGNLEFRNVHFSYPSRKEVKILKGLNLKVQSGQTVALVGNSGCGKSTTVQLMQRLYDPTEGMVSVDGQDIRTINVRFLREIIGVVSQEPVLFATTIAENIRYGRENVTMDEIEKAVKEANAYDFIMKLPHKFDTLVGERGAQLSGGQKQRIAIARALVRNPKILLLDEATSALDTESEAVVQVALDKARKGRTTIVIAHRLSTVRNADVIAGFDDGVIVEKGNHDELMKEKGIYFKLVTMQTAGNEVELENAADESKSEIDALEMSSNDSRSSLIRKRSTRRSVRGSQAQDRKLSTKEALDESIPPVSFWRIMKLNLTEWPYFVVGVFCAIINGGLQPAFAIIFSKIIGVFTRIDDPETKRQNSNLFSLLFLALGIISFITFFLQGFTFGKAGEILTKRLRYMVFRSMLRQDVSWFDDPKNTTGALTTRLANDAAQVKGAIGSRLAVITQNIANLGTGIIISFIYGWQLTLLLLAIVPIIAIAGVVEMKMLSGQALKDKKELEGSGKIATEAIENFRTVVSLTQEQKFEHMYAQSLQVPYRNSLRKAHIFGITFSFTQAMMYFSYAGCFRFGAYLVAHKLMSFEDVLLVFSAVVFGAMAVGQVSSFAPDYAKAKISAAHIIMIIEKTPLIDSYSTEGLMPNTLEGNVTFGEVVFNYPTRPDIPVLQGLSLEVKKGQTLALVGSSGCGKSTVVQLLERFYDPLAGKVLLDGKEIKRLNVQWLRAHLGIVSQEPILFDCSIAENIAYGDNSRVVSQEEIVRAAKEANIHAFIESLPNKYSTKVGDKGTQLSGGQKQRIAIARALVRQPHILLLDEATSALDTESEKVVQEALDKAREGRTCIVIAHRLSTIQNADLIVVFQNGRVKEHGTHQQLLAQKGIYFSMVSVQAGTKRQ
# Mitogen-activated protein kinase 7 (Homo sapiens), sequence (Q13164 whole entry, looked up, the tested form may be a part): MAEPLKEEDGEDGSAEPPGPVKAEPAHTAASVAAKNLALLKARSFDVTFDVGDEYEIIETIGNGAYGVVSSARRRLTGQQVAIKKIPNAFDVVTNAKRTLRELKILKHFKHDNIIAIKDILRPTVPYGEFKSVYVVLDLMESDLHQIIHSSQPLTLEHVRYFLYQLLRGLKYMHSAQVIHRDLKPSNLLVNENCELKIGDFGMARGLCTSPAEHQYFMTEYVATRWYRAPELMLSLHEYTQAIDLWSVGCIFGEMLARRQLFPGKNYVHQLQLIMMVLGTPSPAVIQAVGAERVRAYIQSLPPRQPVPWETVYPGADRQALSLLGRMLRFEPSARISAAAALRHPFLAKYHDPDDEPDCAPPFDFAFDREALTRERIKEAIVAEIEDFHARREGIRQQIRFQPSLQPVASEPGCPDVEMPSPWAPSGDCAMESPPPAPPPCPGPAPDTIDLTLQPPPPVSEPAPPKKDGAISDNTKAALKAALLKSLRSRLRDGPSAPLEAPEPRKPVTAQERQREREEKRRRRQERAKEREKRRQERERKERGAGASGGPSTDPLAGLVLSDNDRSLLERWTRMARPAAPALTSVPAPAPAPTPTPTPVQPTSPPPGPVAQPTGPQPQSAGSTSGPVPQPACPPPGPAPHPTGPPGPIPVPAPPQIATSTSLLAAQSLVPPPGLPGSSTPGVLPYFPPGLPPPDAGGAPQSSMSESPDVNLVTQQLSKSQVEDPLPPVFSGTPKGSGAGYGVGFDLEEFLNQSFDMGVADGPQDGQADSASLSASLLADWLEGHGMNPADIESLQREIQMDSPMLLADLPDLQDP
smiles,measurement,setting,value
FC(F)(F)c1cccc(C2=CCN(CCc3ccc4ccccc4c3)CC2)c1,remaining activity,[1],94.1%
CCCC[N+]1(C)[C@@H]2CC(OC(=O)[C@H](CO)c3ccccc3)C[C@H]1[C@@H]1O[C@@H]12 (stereo not given in full),outcome,[2],inactive
same,outcome,[3],inactive
same,outcome,[4],inactive
same,outcome,[5],inactive
same,outcome,[6],inactive
same,outcome,[7],inactive
same,outcome,[8],inactive
same,outcome,[9],inactive
same,outcome,[10],inactive
O=C(NC(=O)c1c(F)cccc1F)Nc1cc(Cl)c(OC(F)(F)C(F)C(F)(F)F)cc1Cl (stereo not given),activity remaining,[11],94.5%
CC(C)NCC(O)c1ccc(N)c(C#N)c1 (stereo not given),remaining activity,[1],122%
O=C1NCN(c2ccccc2)C12CCN(CC1COc3ccccc3O1)CC2 (stereo not given),remaining activity,[1],104%
C[N+]1(C)[C@@H]2CC[C@H]1CC(OC(=O)C(CO)c1ccccc1)C2 (stereo not given in full),luciferase signal,[12],60 AU
CCCCc1ccc(C(=O)O)nc1,outcome,[13],inactive
CC(=O)[C@H]1CC[C@H]2[C@@H]3CC[C@H]4C[C@H](O)CC[C@]4(C)[C@H]3C(=O)C[C@]12C,outcome,[13],inactive
CCOC(=O)CC(SP(=S)(OC)OC)C(=O)OCC (stereo not given),luciferase signal,[12],52 AU
COc1ccc(CN2CCNCC2)c(OC)c1OC,fluorescence slope change,[14],2.5%
COP(=O)(OC)OC=C(Cl)Cl,luciferase signal,[12],84 AU
O=C(O)c1ccc2[nH]cc(CCCCN3CC=C(c4ccccc4)CC3)c2c1,remaining activity,[1],115%
COC[C@@H](NC(C)=O)C(=O)NCc1ccccc1,outcome,[2],inactive
same,outcome,[4],inactive
same,outcome,[6],inactive
same,outcome,[7],inactive
same,outcome,[8],inactive
same,outcome,[9],inactive
same,outcome,[10],inactive
Cc1nnc2n1-c1sc(CCC(=O)N3CCOCC3)cc1C(c1ccccc1Cl)=NC2,remaining activity,[1],108%
CC(C)(C)OC(=O)c1ncn2c1[C@@H]1CCCN1C(=O)c1c(Br)cccc1-2,remaining activity,[1],103%
NCC1(CC(=O)O)CCCCC1,fluorescence slope change,[14],23.2%
same,outcome,[2],inactive
same,outcome,[3],inactive
same,outcome,[4],inactive
same,outcome,[5],inactive
same,outcome,[6],inactive
same,outcome,[7],inactive
same,outcome,[8],inactive
same,outcome,[10],inactive
same,outcome,[13],inactive
same,luciferase signal,[12],76 AU
Cc1ncsc1CCCl,remaining activity,[1],110%
same,outcome,[13],inactive
Clc1cccc(SC2CCNCC2)n1,remaining activity,[1],108%
C=CCN1C[C@H](C)N([C@H](c2ccc(C(=O)N(CC)CC)cc2)c2cccc(OC)c2)C[C@H]1C,remaining activity,[1],118%
C[C@]12CC[C@H](O)CC1=CC[C@@H]1[C@@H]2CC[C@]2(C)C(=O)CC[C@@H]12,outcome,[2],inactive
same,outcome,[3],inactive
same,outcome,[4],inactive
same,outcome,[5],inactive
same,outcome,[6],inactive
same,outcome,[7],inactive
same,outcome,[8],inactive
same,outcome,[9],inactive
same,outcome,[10],inactive
same,luciferase signal,[12],48 AU
Cc1ccc(S(=O)(=O)N[C@@H](CCCCN)C(=O)CCl)cc1,outcome,[13],inactive
c1ccc(C2CC2)c(OCC2=NCCN2)c1,remaining activity,[1],102%
same,outcome,[13],inactive
Cc1cccc(C)c1NC(=O)CN1CCCC1=O,outcome,[3],inactive
same,outcome,[4],inactive
same,outcome,[5],inactive
same,outcome,[6],inactive
same,outcome,[7],inactive
same,outcome,[9],inactive
same,outcome,[10],inactive
same,outcome,[13],inactive
Fc1ccc(C(OCCN2CCN(CCCc3ccccc3)CC2)c2ccc(F)cc2)cc1,fluorescence slope change,[14],119% (active)
same,remaining activity,[1],118%
same,AC50,[2],14.8 µM (active)
same,AC50,[3],20.9 µM (active)
same,AC50,[4],14.8 µM (active)
same,AC50,[5],13.2 µM (active)
same,AC50,[7],8.33 µM (active)
same,AC50,[8],16.6 µM (active)
same,AC50,[9],18.6 µM (active)
same,IC50,[10],16.6 µM (active)
same,outcome,[13],inactive
CCCN1CCC[C@@H]2Cc3nc(N)ncc3C[C@H]21,outcome,[13],inactive
COc1ccc(C(=O)c2c(C)n(CCN3CCOCC3)c3ccccc23)cc1,outcome,[3],inactive
same,outcome,[4],inactive
same,outcome,[5],inactive
same,outcome,[8],inactive
same,AC50,[9],16.6 µM (active)
C#C[C@]1(O)C=C[C@H]2[C@@H]3CCC4=CC(=O)CC[C@@H]4[C@H]3CC[C@@]21CC,outcome,[2],inactive
same,outcome,[3],inactive
same,outcome,[4],inactive
same,outcome,[5],inactive
same,outcome,[6],inactive
same,outcome,[7],inactive
same,outcome,[8],inactive
same,outcome,[9],inactive
OC(c1ccccc1)(c1ccccc1)C1CCNCC1,fluorescence slope change,[14],93.1% (active)
CN(C)CCc1ccc(O)cc1,outcome,[3],inactive
same,outcome,[4],inactive
same,outcome,[5],inactive
same,outcome,[8],inactive
O=C(CCCN1CCC(n2c(=O)[nH]c3ccccc32)CC1)c1ccc(F)cc1,fluorescence slope change,[14],57.5% (active)
COc1ccc2c(c1OC)CN1CCc3cc4c(cc3C1C2)OCO4 (stereo not given),fluorescence slope change,[14],24.8%
same,outcome,[3],inactive
same,AC50,[4],14.8 µM (active)
same,AC50,[5],16.6 µM (active)
same,outcome,[8],inactive
[N-]=[N+]=CC(=O)OC[C@H](N)C(=O)O,luciferase signal,[12],40 AU
CN1C[C@H](CNC(=O)OCc2ccccc2)C[C@@H]2c3cccc4c3c(cn4C)C[C@H]21,fluorescence slope change,[14],18.1%
same,remaining activity,[1],86.6%
same,outcome,[13],inactive
